Screening data as filed in PubChem BioAssay.
Spn DPM-DC inh = blocks S. pneumoniae diphosphomevalonate decarboxylase. purified DPM-DC, PK/LDH coupled NADH fluorescence. calls only at 10 µM. 65,000 tested, 0.49% active. AID 556;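 active = the 320 compounds with the highest percent inhibition in the single-dose primary screen, excluding strongly autofluorescent ones, cut at about 32% in these data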;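 also: kinetic rate of NADH fluorescence loss reporting ADP formed by the decarboxylase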
A340 absorber = compound absorbs light at 340 nm. compound absorbance at 340 nm, fold over control. fold change at 10 µM. 65,000 tested, under 10 active. AID 708;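 active = at 10 µM dose, initial 340 nm absorbance at least 2 fold that of control wells; inactive = change under 2 fold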;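 also: initial absorbance extrapolated from kinetic A340 decline of NADH oxidation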
NADH coupling = inhibition of NAD/NADH coupling enzymes, library profiling | coupled PK/LDH NADH assays, four targets | IC50, µM (series often up to 10 µM) | 65,000 tested, 0.02% active | AID 774;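 active = single-dose screening hits from any of four coupled enzyme assays that gave an IC50 when retested across doses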;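 also: the DPM-DC format reads NADH fluorescence rather than 340 nm absorbance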
Spn PMK inh = inhibitors of Streptococcus pneumoniae phosphomevalonate kinase. purified PMK, PK/LDH-coupled NADH absorbance 340 nm. inhibition, % at 10 µM. 65,000 tested, 0.49% active. AID 539;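 active = top-ranked compounds by inhibition in the single 10 µM screen, taking a fixed number of the strongest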
MK inhibit = S. pneumoniae mevalonate kinase inhibition; purified MK, PK/LDH-coupled NADH absorbance 340 nm; inhibition, % at 10 µM; 65,000 tested, 0.48% active;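 active = ranked among the strongest by inhibition in the single 10 µM screen, a fixed top-ranked set picked for dose follow-up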
Autofluor 339 = intrinsic fluorescence of library compounds, ex339/em460 – biochemical, MLSMR library, data from DPM-DC assay, artefact control, profiling panel. AID 709. compound autofluorescence, ex339/em460 nm, NADH buffer; hits give high values; 1 = no-compound wells, NADH background. 65,000 tested, 5.5% active. fluorescence fold increase at 10 µM;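 active = at 10 µM, mean starting fluorescence two-fold or more over control wells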;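 also: signal is the first read of a kinetic run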
Numbers stand for hits; - = inactive; . = not tested or not shown; + = active, no number. Most compounds without a hit are left out; they make up all but 6.3% or so of the library.

SMILES	Spn DPM-DC inh	A340 absorber	NADH coupling	Spn PMK inh	MK inhibit	Autofluor 339
Cc1oc2ccccc2c1-c1cn2c(n1)SCC2	.	-	-	-	-	3.63
O=c1oc(-c2ccccc2)nc2c1cnn2-c1ccccc1	-	-	-	-	-	-
O=C(c1ccccc1-c1nc2ccccc2[nH]1)N1CCCCC1	-	-	-	-	-	-
O=C(c1c(F)cccc1F)N(Cc1ccccn1)C1CCCC1	-	-	-	-	-	-
CCOC(=O)CN1C(=O)C(O)(CC(=O)c2cccc(OC)c2)c2ccccc21 (configuration not stated)	-	-	-	-	-	-
O=C(c1cc(-c2ccccc2)nc2ccccc12)N1CCOCC1	-	-	-	-	-	-
COc1ccc(OCCNC(=O)c2ccccc2OCC(=O)N2CCCCC2)cc1	-	-	-	-	-	-
CC1CCc2c(sc(NC(=O)c3noc4c3CCCC4)c2C(N)=O)C1 (configuration not stated)	.	-	-	-	-	4.8
COC(=O)c1ccc(CSc2ncnc3c2sc2nc(N4CCOCC4)c4c(c23)CCCC4)o1	.	-	-	-	-	2.1
COc1ccccc1COCC(O)CNCC1(N2CCCCC2)CCCCC1 (configuration not stated)	-	-	-	-	41	-
CCOc1ccc(-c2cc(C(=O)N3CCN(c4ccccn4)CC3)c3ccccc3n2)cc1	-	-	-	-	-	-
COCCCn1c(=NC(=O)c2ccncc2)c(C#N)cc2c(=O)n3cccc(C)c3nc21	.	-	-	-	-	3.9
COC(=O)c1[nH]c2ccc(C)cc2c1NC(=O)Nc1ccccc1OC	-	-	-	-	-	2.57
COC(=O)c1cc2nc(-c3ccccc3)cc(C)n2n1	.	-	-	-	-	3.6
COc1cccc(CNc2nc3nc(C)cc(C)n3n2)c1	-	-	-	-	-	2.6
COc1ccccc1N1CCN(S(=O)(=O)Cc2ccccc2Cl)CC1	-	-	-	-	-	-
COc1cc2[nH]c3c(N4CCN(c5ccc(Cl)cc5)CC4)ncnc3c2cc1OC	-	-	-	-	-	2.4
O=C(Nn1c(C2CC2)nc2ccccc2c1=O)c1ccco1	-	-	-	55	-	-
CCOCCCNC(=O)C1CCN(S(=O)(=O)CC)CC1	-	-	-	25	-	-
NCCCCCNC(=O)/C=N\O	-	-	-	-	-	-
CCCOc1ccc(-c2nc(C#N)c(N3CCN(C)CC3)o2)cc1	.	-	-	-	-	3.9
CCOC(=O)N1CCN(C(=O)Nc2ccc3nc(C)sc3c2)CC1	-	-	-	-	-	-
N#Cc1c(N)oc(-c2ccccc2)c1-c1ccccc1	-	-	-	-	-	-
CCCCOC(=O)C1Cc2ccccc2C(=O)O1 (configuration not stated)	-	-	-	-	-	-
CCOc1ccc(-c2nc(C#N)c(N3CCCCCC3)o2)cc1	.	-	-	-	-	2.4
SMILES	Spn DPM-DC inh	A340 absorber	NADH coupling	Spn PMK inh	MK inhibit	Autofluor 339
CC(C)(C)n1nnnc1C(c1cc2cc3c(cc2[nH]c1=O)OCCO3)N1CCSCC1 (configuration not stated)	.	-	-	-	-	3.31
CCOc1ccc(N2CC(=O)N/C2=N\c2nc(C)cc(C)n2)cc1	-	-	-	-	-	-
COc1ccccc1C(c1nnnn1C(C)(C)C)N1CCN(C(=O)c2ccco2)CC1 (configuration not stated)	-	-	-	-	-	-
COCc1cc(C)n(CC(=O)Nc2ccccc2C(=O)OC)c(=O)c1C#N	-	-	-	-	-	2.8
COc1ccc(C2NC(=O)NC3=C2CCc2ccccc23)cc1 (configuration not stated)	.	-	-	-	-	3.8
N#CC1=C2C=CC=CN2CC1=O	.	-	-	-	-	2.3
CCOCCCNc1nc2c(c(=O)[nH]c(=O)n2C)n1CCCc1ccccc1	-	-	-	-	-	-
Nc1cccc(-c2nc3ccc(N)cc3s2)c1	.	-	-	-	-	3.87
O=C1c2oc3ccc(F)cc3c(=O)c2C(c2ccccc2)N1CC1CCCO1 (configuration not stated)	-	-	-	-	-	-
CCCn1cnc2c(cnn2-c2ccc(F)cc2)c1=O	-	-	-	27.0	-	-
COc1cc(CO)cc(Br)c1OCc1cccnc1	-	-	-	-	-	-
